Data published in publication PMC4336329 (PLoS ONE, 2015).
About 14,000 (4.5%) of roughly 310,000 compounds showed an effect of 50% or more. The effect is printed as a negative number. This excerpt belongs to a sample that is enriched for strong results.

Each compound was assayed against human ether-à-go-go-related gene (hERG) potassium channel (human, UniProt Q12809) (assay: primary screen, population patch clamp on CHO cells stably expressing hERG; higher = less effect of the substance).
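Further: peak tail current of the secondary pulse compared with the same well before compound.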

Sequence of human ether-à-go-go-related gene (hERG) potassium channel (Q12809 whole entry, looked up): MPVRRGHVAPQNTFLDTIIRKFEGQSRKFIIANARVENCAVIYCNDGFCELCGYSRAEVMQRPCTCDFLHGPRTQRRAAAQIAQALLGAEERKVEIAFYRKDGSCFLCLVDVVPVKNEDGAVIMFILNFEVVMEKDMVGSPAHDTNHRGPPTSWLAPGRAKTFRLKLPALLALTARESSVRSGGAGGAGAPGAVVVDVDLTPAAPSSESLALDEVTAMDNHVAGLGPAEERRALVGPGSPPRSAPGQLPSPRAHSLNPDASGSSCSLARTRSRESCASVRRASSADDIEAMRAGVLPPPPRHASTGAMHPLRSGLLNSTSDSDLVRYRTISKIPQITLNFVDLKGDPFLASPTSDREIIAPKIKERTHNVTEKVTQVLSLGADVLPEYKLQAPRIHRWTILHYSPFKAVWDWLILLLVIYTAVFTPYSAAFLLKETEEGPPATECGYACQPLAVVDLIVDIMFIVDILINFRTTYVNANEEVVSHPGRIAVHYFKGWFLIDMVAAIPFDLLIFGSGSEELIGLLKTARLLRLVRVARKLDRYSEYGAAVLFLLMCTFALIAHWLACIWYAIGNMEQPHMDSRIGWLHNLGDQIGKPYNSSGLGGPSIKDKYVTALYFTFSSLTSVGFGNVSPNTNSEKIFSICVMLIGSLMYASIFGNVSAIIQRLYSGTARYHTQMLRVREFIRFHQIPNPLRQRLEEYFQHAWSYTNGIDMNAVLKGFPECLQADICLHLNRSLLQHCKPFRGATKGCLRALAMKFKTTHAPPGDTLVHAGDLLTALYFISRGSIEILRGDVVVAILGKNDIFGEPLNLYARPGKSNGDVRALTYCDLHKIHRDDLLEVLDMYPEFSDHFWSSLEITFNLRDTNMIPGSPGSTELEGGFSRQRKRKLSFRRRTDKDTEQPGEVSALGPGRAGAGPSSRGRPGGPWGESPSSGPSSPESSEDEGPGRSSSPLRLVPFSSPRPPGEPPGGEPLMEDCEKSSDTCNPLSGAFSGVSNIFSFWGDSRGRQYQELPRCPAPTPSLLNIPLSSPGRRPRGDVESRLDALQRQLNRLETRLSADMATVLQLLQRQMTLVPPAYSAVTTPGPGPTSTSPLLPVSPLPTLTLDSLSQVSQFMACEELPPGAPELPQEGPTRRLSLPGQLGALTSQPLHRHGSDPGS

Row | SMILES | hERG current change (%, negative = inhibition) at 10uM [%]
1 | COc1ccc(/C=C/C(=O)c2ccc(O)cc2)cc1CN1CCOCC1 | -11.3
2 | COc1ccc(/C=C/C(=O)c2cccc(-n3cnnn3)c2)cc1O | 13.5
3 | O=C1NC(=O)N(Cc2ccccc2)C1=O | 26.4
4 | c1ccc(CCC2CCCCN2Cc2nc(-c3ccc4c(c3)OCO4)no2)nc1 (centres unmarked) | -55.7
5 | Cl.Fc1ccc(Cn2nnnc2CN2CCc3ccccc3C2)cc1 | -10.6
6 | CN(C)Cc1ccccc1C1(O)c2ccccc2CSc2ccccc21.Cl (centres unmarked) | 9.09
7 | COc1ccc(-c2nc3c(n2O)CCc2c-3no[n+]2[O-])cc1 | 10.6
8 | COc1cccc(OCc2cc(C(=O)N3CCN(C)C(c4ccccc4)C3)no2)c1 (centres unmarked) | -6.09
9 | CN(C)CCNc1nc2c(c(=O)[nH]c(=O)n2C)n1CC(O)COc1ccc(Cl)cc1Cl (centres unmarked) | -55
10 | O=C(Cn1c2ccccc2c2nc3n(c(=O)c21)CCS3)Nc1ccccc1C(F)(F)F | 15.1
11 | Cc1ccc(-c2csc(N3CCN(CCCn4c(-c5ccncc5)nc5ccccc54)CC3)n2)cc1 | -32.4
12 | CCN(CCCNC(=O)C1CCC(=O)N1Cc1ccc(F)cc1)c1cccc(C)c1 (centres unmarked) | -18.3
13 | O=C(CNC(=O)C1COc2ccccc2O1)N/N=C\c1ccc(Br)cc1 (centres unmarked) | -20.1
14 | Cc1cc(OCC(=O)NC(C)(C)C)ccc1Cl | 7.04
15 | COc1ccc2[nH]c(CN3CCN(CC(C)C)C(CCO)C3)c(C)c2c1 (centres unmarked) | 5.18
16 | CCCCn1nc(C(=O)Nc2c(C)n(C)n(-c3ccccc3)c2=O)c2ccccc2c1=O | -17.9
17 | COc1ccc(CC(=O)N2CCN(c3ccc(F)cc3)CC2)cc1 | 1.52
18 | Cc1oc(-c2cccc(Cl)c2)nc1CN(C)C1CCOC1 (centres unmarked) | 0.385
19 | CC(C)OP(=O)(OC(C)C)C(NC(=O)c1ccccc1)C(N)=O (centres unmarked) | -3.65
20 | CCN1CCN(C(=O)C2CCN(C(=O)c3cc4sccc4n3CC)CC2)CC1 | -2.39
21 | CCOC(=O)N1CCC(N(CCN(C)C)C(=S)Nc2ccccc2C)CC1 | 3.33
22 | COc1ccccc1C(=O)NCC(=O)NCCC(c1ccccc1)c1ccccc1 | -64.4

Row | SMILES | hERG current change (%, negative = inhibition) at 10uM [%]
23 | Cc1ccnc2nc(C(=O)OCC(=O)Nc3ccc4c(c3)OC(F)(F)O4)nn12 | -49.1
24 | CCN(CC)S(=O)(=O)c1cccc(-c2nnc(SC(C)C#N)n2Cc2ccccc2)c1 (centres unmarked) | -7.34
25 | Cc1cc(Nc2cccc(Br)c2)c2ccccc2n1 | -86.2
26 | COc1ccc(N2CC(C(=O)Nc3ccc(F)cc3F)CC2=O)cc1 (centres unmarked) | -0.618
27 | OCCCNc1nc(-c2ccc(Br)cc2)nnc1-c1ccc(Cl)cc1 | -52.3
28 | COc1cccc(-c2ccc(NC(=O)C3CCCN(Cc4cnc(C)n4C)C3)cc2)c1 (centres unmarked) | -74.3
29 | O=C(CSc1nnc(C2CC2)n1CC1CCCO1)Nc1ccc(Cl)cc1 (centres unmarked) | -56.8
30 | COc1ccc2cc(CN(CC3CCCO3)S(=O)(=O)c3ccccc3Cl)c(=O)[nH]c2c1 (centres unmarked) | -36.7
31 | COc1ccc(CC(=O)Nc2cc(C)on2)cc1 | 5.74
32 | COc1ccccc1Oc1ccc(S(=O)(=O)N2CCCCC2)cc1NC(=O)CCNC(C)=O | -55.1
33 | CCOC(=O)c1nnn2c1nc(N1CCN(C)CC1)c1ccccc12 | -4.25
34 | Cc1ccc(S(=O)(=O)N(C)C)cc1NC(=O)C(C)Sc1ccccc1 (centres unmarked) | -6.74
35 | O=C(NNC(=O)c1ccc([N+](=O)[O-])cc1)c1ccc(F)cc1 | 6.25
36 | Brc1cccc(CNCc2cccs2)c1 | -10.2
37 | Cc1ccc(NC(=O)[C@H](Cc2c[nH]c3ccccc23)NC(=O)[C@@H]2Cc3ccccc3CN2)c(C)c1 | -30.1
38 | O=C(N/N=C/c1ccco1)c1cc(C2CC2)nc2ccccc12 | 4.56
39 | O=S(=O)(c1ccc(Cl)s1)N1CCc2ccccc2C1 | 7.13
40 | Cn1c(N2CCOCC2)c(/C=N/O)c2ccccc21 | 7.51
41 | Cl.OCCNc1nc(N2CCN(c3ccccc3)CC2)nc2ccccc12 | -74.6
42 | Cc1ccc2cc(C#N)c(NCCNC(=S)NCCCN(C)C)nc2c1C | -0.554
43 | COc1ccc(NC(=O)c2nn(C)c(=O)c3ccccc23)cc1S(=O)(=O)Nc1ccccc1Cl | 26
44 | CC(=O)N1CCN(S(=O)(=O)c2cccc(C(=O)Nc3nccs3)c2)CC1 | 3.42

Row | SMILES | hERG current change (%, negative = inhibition) at 10uM [%]
45 | O=C(COC(=O)CCc1nc2ccccc2c(=O)[nH]1)Nc1ccc(OC(F)(F)F)cc1 | -5.93
46 | CS(=O)(=O)c1nc(-c2ccccc2)cc(-c2ccccc2)c1C#N | 8.33
47 | COc1ccc(C(=O)NC2CCN(CC(=O)Nc3cccc(OC)c3)CC2)cc1 | -25.4
48 | COc1cc(C(=O)NCC(=O)OCC(=O)N2CCc3ccccc32)cc(OC)c1OC | 3.43
49 | CCN(C(=O)CSc1nc2ccccc2o1)C1CCS(=O)(=O)C1 (centres unmarked) | -3.25
50 | O=C(Nc1cc(S(=O)(=O)N2CCOCC2)ccc1N1CCOCC1)c1cnccn1 | -42.7
51 | CCCCC(=O)Nc1nnc(-c2ccco2)o1 | -0.241
52 | COc1cc2nc(Nc3ccc(C)c(Cl)c3)nc(N)c2cc1OC.Cl | 4.1
53 | CCOCCCNC(=O)c1cc(Sc2nnc(C)s2)nc2ccccc12 | -2.23
54 | COc1ccc(N2CCN(C(=O)C(=O)c3cn(CC(=O)N4CCOCC4)c4ccccc34)CC2)cc1 | 2.05
55 | Cc1ccccc1N1C(=O)C(Oc2ccc(Cl)cc2)C1CNC(C)(C)C (centres unmarked) | -39.5
56 | C=CCn1c(SCC(=O)Nc2c(C)cccc2C)nnc1-c1cnccn1 | -2.77
57 | O=C(NCCCN1CCN(CCCNC(=O)c2cccc(Cl)c2)CC1)c1cccc(Cl)c1 | -74.4
58 | CCC(=O)Nc1cccc(NC(=S)NC(=O)c2cccs2)c1 | 3.59
59 | COCc1ccc(C(=O)N(C)CC2CCCN(CCc3ccc(Cl)cc3)C2)o1 (centres unmarked) | -78.9
60 | CCC(CC)N1CCN(Cc2nc3ccc([N+](=O)[O-])cc3c(=O)n2-c2ccccc2F)CC1 | -57
61 | OCCC1CN(Cc2ccc(Oc3ncccn3)cc2)CCN1C1CCCCC1 (centres unmarked) | -7.34
62 | CCOCCCn1c(=NC(=O)c2ccco2)c(C(=O)OCC)cc2c(=O)n3cccc(C)c3nc21 | -74
63 | COc1ccc(NC(=S)NCc2ccco2)cc1 | 9.23
64 | CCOC(=O)C1CCCN(C(=O)c2cc(-c3ccncc3)nc3ccccc23)C1 (centres unmarked) | -32.4
65 | Cc1nnc(SCC(=O)Nc2cccc([N+](=O)[O-])c2)n1CC1CCCO1 (centres unmarked) | -13
